Measured values taken from PubChem BioAssay (EPA / NIEHS).
Activity calls are given as the source filed them. How the source made its calls: active means hit-call score of the fitted dose curve at least 0.9, where 1 is the maximum; inactive means score below 0.9.

What was measured:
[1] = read-out: Interleukin-1 alpha (IL1a), IL1A (gene 3552); test: BSK_KF3CT_IL1a: BioMAP Diversity Plus: KF3CT Assay for Interleukin-1 alpha (IL1a) Biomarker Activity (AID 2283070); details: primary human keratinocytes with fibroblasts; actives raise or lower the signal
How it was run: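 Primary skin co-culture (keratinocytes, foreskin fibroblasts), 24 h exposure; ELISA for IL-1a; bidirectional curve fit vs DMSO.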

[2] = read-out: Transforming growth factor beta 1 (TGFb1), TGFB1 (gene 7040); test: BSK_KF3CT_TGFb1: BioMAP Diversity Plus: KF3CT Assay for Transforming growth factor beta 1 (TGFb1) Biomarker Activity (AID 2283072); details: primary human keratinocytes with fibroblasts; actives raise or lower the signal
How it was run: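 KF3CT co-culture (keratinocytes + fibroblasts), 24 h exposure → TGF-b1 ELISA → bidirectional fit, DMSO = baseline. Parallel SRB total-protein staining (0.1% SRB, 10% TCA fixation, 560 nm) for cytotoxicity.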

[3] = read-out: C-C motif chemokine 2 (Homo sapiens) (UniProt P13500); test: BSK_KF3CT_MCP1: BioMAP Diversity Plus: KF3CT Assay for Monocyte Chemoattractant Protein 1 (MCP1/CCL2) Biomarker Activity (AID 2283073); details: primary human keratinocytes with fibroblasts; actives raise or lower the signal
How it was run: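 Biomarker MCP-1 is measured by ELISA in primary human keratinocytes co-cultured with foreskin fibroblasts, 24 h after chemical treatment; DMSO serves as the negative control and activity baseline.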

[4] = read-out: Matrix Metallopeptidase 9 (MMP9), MMP9 (gene 4318); test: BSK_KF3CT_MMP9: BioMAP Diversity Plus: KF3CT Assay for Matrix Metallopeptidase 9 (MMP9) Biomarker Activity (AID 2283074); details: primary human keratinocytes with fibroblasts; actives raise or lower the signal;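 on AC50: MMP9 protein level quantified by ELISA in the co-culture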
How it was run: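 ELISA read-out of MMP-9 at 24 h post-dosing in a co-culture of human skin keratinocytes and foreskin fibroblasts. Gain or loss of signal was fitted in both directions against DMSO.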

[5] = read-out: urokinase plasminogen activator (uPA), PLAU (gene 5328); test: BSK_KF3CT_uPA: BioMAP Diversity Plus: KF3CT Assay for urokinase plasminogen activator (uPA) Biomarker Activity (AID 2283075); details: primary human keratinocytes with fibroblasts; actives raise or lower the signal
How it was run: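 Skin co-culture (keratinocytes + foreskin fibroblasts), human primary; 24 h post-dose; uPA by ELISA; gain/loss fit vs DMSO baseline.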

CD40, CD40 (gene 958) [6] = test: BSK_LPS_CD40: BioMAP Diversity Plus: LPS Assay for CD40 Biomarker Activity (AID 2283076); details: primary human HUVEC with PBMC; actives raise or lower the signal
How it was run: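 Using a multiplexed primary human co-culture (umbilical vein endothelium plus PBMC), CD40 was read by ELISA 24 h after dosing, with cytotoxicity tracked by sulforhodamine B staining of parallel cultures and activity fitted bidirectionally versus DMSO.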

[7] = read-out: Interleukin-8 (IL8), CXCL8 (gene 3576); test: BSK_LPS_IL8: BioMAP Diversity Plus: LPS Assay for Interleukin-8 (IL8) Biomarker Activity (AID 2283078); details: primary human HUVEC with PBMC; actives raise or lower the signal
How it was run: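 In this LPS system, chemical-treated human umbilical vein endothelium/PBMC co-cultures were harvested at 24 h for IL-8 ELISA.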

[8] = BSK_LPS_SRB: Viability Assessment in the BioMAP Diversity Plus: LPS Assay (AID 2283079); details: primary human HUVEC with PBMC;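 further: total protein by sulforhodamine B absorbance as a cytotoxicity measure; measured one day after compound addition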
How it was run: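 Cytotoxicity endpoint in human endothelial–PBMC co-culture: 24 h exposure, then SRB (0.1%) staining, 560 nm read.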

[9] = read-out: Interleukin-1 alpha (IL1a), IL1A (gene 3552); test: BSK_LPS_IL1a: BioMAP Diversity Plus: LPS Assay for Interleukin-1 alpha (IL1a) Biomarker Activity (AID 2283080); details: primary human HUVEC with PBMC; actives raise or lower the signal
How it was run: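 Primary human HUVEC and PBMC co-culture stimulated with LPS is dosed and harvested at 24 h. Both increases and decreases in ELISA-measured IL-1a are scored relative to DMSO.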

[10] = read-out: Monocyte Chemoattractant Protein-1 (MCP1), CCL2 (gene 6347); test: BSK_LPS_MCP1: BioMAP Diversity Plus: LPS Assay for Monocyte Chemoattractant Protein-1 (MCP1) Biomarker Activity (AID 2283081); details: primary human HUVEC with PBMC; actives raise or lower the signal;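 on AC50: secreted MCP-1 protein quantified by ELISA in culture supernatant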
How it was run: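 Values derive from bidirectional fitting against DMSO of ELISA-measured MCP-1 in a human primary endothelial and mononuclear cell co-culture, 24 h after chemical addition under LPS activation.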

[11] = BSK_LPS_PGE2: BioMAP Diversity Plus: LPS Assay for Prostaglandin E2 (PGE2) Biomarker Activity (AID 2283082); details: primary human HUVEC with PBMC; actives raise or lower the signal;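 on AC50: secreted prostaglandin E2 measured by ELISA in LPS-stimulated co-culture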
How it was run: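 Compounds were added to the LPS co-culture of endothelium and PBMC, and PGE2 was measured by ELISA after 24 h. Responses in either direction were fitted with DMSO as baseline.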

[12] = read-out: Macrophage colony-stimulating factor (MCSF), CSF1 (gene 1435); test: BSK_LPS_MCSF: BioMAP Diversity Plus: LPS Assay for Macrophage colony-stimulating factor (MCSF) Biomarker Activity (AID 2283083); details: primary human HUVEC with PBMC; actives raise or lower the signal
How it was run: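 Bidirectional fit versus DMSO of ELISA-measured M-CSF in co-cultured human umbilical vein endothelial cells and PBMC, sampled 24 h after dosing.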

[13] = read-out: Tissue Factor, F3 (gene 2152); test: BSK_LPS_TissueFactor: BioMAP Diversity Plus: LPS Assay for Tissue Factor Biomarker Activity (AID 2283084); details: primary human HUVEC with PBMC; actives raise or lower the signal
How it was run: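 Read-out: CD142 ELISA, 24 h. System: LPS-driven human endothelial/PBMC co-culture. Analysis: up- or down-signal fitted against DMSO.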

[14] = read-out: Tumor necrosis factor (Homo sapiens) (UniProt P01375); test: BSK_LPS_TNFa: BioMAP Diversity Plus: LPS Assay for Tumour Necrosis Factor alpha (TNFa) Biomarker Activity (AID 2283085); details: primary human HUVEC with PBMC; actives raise or lower the signal;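 on AC50: TNFa protein level quantified by ELISA in the co-culture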
How it was run: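 Cells (umbilical vein endothelium plus peripheral blood mononuclear cells) were dosed with chemical, incubated 24 h, then TNFa was quantified by ELISA; values derive from bidirectional fitting with DMSO as baseline.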

CD38, CD38 (gene 952) = test: BSK_SAg_CD38: BioMAP Diversity Plus: SAg Assay for CD38 Biomarker Activity (AID 2283087); details: primary human HUVEC with PBMC; actives raise or lower the signal
How it was run: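 CD38 quantified by ELISA (fluorescence) in a superantigen-activated endothelial cell–PBMC co-culture at 24 h post-dose. Activity fitted in both directions relative to DMSO; parallel SRB and Alamar Blue cytotoxicity read-outs.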

CD40, CD40 (gene 958) [15] = test: BSK_SAg_CD40: BioMAP Diversity Plus: SAg Assay for CD40 Biomarker Activity (AID 2283088); details: primary human HUVEC with PBMC; actives raise or lower the signal
How it was run: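 Endpoint derived by fitting increases or decreases versus DMSO controls. CD40 is detected by fluorescence ELISA in a human vascular co-culture of endothelium and PBMC at 24 h.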

CD69, CD69 (gene 969) = test: BSK_SAg_CD69: BioMAP Diversity Plus: SAg Assay for CD69 Biomarker Activity (AID 2283089); details: primary human HUVEC with PBMC; actives raise or lower the signal;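 on AC50: cell surface CD69 protein quantified by ELISA with fluorescence detection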
How it was run: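 Primary human vascular co-culture (umbilical vein endothelium with peripheral blood mononuclear cells) exposed to test chemical for 24 h. CD69 levels quantified by fluorescence ELISA; DMSO served as negative control for bidirectional fitting.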

[16] = read-out: E-selectin (Homo sapiens) (UniProt P16581); test: BSK_LPS_Eselectin: BioMAP Diversity Plus: LPS Assay for Eselectin Biomarker Activity (AID 2283077); details: primary human HUVEC with PBMC; actives raise or lower the signal
How it was run: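 Dose chemical onto LPS-driven HUVEC/PBMC co-culture; after 24 h, run ELISA for E-selectin; fit up- and down-going responses relative to DMSO control.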

[17] = read-out: Vascular cell adhesion molecule 1 (VCAM1), VCAM1 (gene 7412); test: BSK_LPS_VCAM1: BioMAP Diversity Plus: LPS Assay for Vascular cell adhesion molecule 1 (VCAM1) Biomarker Activity (AID 2283086); details: primary human HUVEC with PBMC; actives raise or lower the signal
How it was run: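 Cells are dosed in an LPS-stimulated endothelial/mononuclear co-culture and, after 24 h, VCAM-1 is quantified by ELISA. Activity in either direction is fitted relative to the DMSO negative control.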

Tumor necrosis factor (Homo sapiens), sequence (P01375 whole entry, looked up): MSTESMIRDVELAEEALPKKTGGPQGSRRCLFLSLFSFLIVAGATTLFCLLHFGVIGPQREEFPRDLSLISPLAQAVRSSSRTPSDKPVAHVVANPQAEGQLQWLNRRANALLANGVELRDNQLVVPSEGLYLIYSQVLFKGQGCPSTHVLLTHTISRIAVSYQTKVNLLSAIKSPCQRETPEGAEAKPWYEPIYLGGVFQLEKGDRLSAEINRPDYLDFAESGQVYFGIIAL
E-selectin (Homo sapiens), sequence (P16581 whole entry, looked up): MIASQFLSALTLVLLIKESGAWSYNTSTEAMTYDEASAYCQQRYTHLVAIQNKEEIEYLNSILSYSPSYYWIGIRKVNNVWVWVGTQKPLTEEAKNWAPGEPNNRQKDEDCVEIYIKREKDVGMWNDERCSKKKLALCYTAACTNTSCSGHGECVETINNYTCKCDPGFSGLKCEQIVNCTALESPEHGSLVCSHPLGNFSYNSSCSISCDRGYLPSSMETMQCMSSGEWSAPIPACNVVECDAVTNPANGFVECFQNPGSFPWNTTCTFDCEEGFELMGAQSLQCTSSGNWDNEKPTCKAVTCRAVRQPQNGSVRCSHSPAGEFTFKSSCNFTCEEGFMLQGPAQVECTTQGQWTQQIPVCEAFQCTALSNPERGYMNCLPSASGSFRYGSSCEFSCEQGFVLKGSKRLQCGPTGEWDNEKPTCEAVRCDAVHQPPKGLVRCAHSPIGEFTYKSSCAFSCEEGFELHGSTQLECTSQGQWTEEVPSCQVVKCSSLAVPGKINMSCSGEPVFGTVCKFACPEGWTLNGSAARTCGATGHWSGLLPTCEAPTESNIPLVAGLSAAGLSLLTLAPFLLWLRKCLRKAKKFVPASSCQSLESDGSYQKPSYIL

## CCOC(=O)C1=NN(c2ccc(Cl)cc2Cl)C(C)(C(=O)OCC)C1 (stereo unspecified)
[1]
  outcome: inactive
[2]
  outcome: inactive
[3]
  outcome: inactive
[4]
  outcome: inactive
[5]
  outcome: inactive
CD40, CD40 (gene 958) [6]
  outcome: inactive
[7]
  outcome: inactive
[8]
  outcome: inactive
[9]
  outcome: inactive
[10]
  outcome: inactive
[11]
  AC50: 8.97 µM (active)
[12]
  outcome: inactive
[13]
  outcome: inactive
[14]
  outcome: inactive
CD38, CD38 (gene 952)
  outcome: inactive
CD40, CD40 (gene 958) [15]
  outcome: inactive
CD69, CD69 (gene 969)
  outcome: inactive

## Fc1ccc(Br)cc1
[1]
  outcome: inactive
[2]
  outcome: inactive
[3]
  outcome: inactive
[4]
  outcome: inactive
[5]
  outcome: inactive
CD40, CD40 (gene 958) [6]
  outcome: inactive
[7]
  outcome: inactive
[8]
  outcome: inactive
[9]
  outcome: inactive
[10]
  outcome: inactive
[11]
  outcome: inactive
[12]
  outcome: inactive
[13]
  outcome: inactive
[14]
  outcome: inactive
CD40, CD40 (gene 958) [15]
  outcome: inactive
CD69, CD69 (gene 969)
  outcome: inactive

## Cc1c(O)cccc1O
[1]
  outcome: inactive
[2]
  outcome: inactive
[3]
  outcome: inactive
[4]
  outcome: inactive
[5]
  outcome: inactive
CD40, CD40 (gene 958) [6]
  outcome: inactive
[7]
  outcome: inactive
[8]
  outcome: inactive
[9]
  outcome: inactive
[10]
  outcome: inactive
[11]
  outcome: inactive
[12]
  outcome: inactive
[13]
  outcome: inactive
[14]
  outcome: inactive
CD40, CD40 (gene 958) [15]
  outcome: inactive
CD69, CD69 (gene 969)
  outcome: inactive

## CCN1CN(CC)CN(CC)C1
[1]
  outcome: inactive
[2]
  outcome: inactive
[3]
  outcome: inactive
[4]
  outcome: inactive
[5]
  outcome: inactive
CD40, CD40 (gene 958) [6]
  outcome: inactive
[7]
  outcome: inactive
[8]
  outcome: inactive
[9]
  outcome: inactive
[10]
  outcome: inactive
[11]
  outcome: inactive
[12]
  outcome: inactive
[13]
  outcome: inactive
[14]
  AC50: 2.22 µM (active)
CD40, CD40 (gene 958) [15]
  outcome: inactive
CD69, CD69 (gene 969)
  outcome: inactive

## C=CC(=O)OCC(C)OCC(C)OCC(C)OC(=O)C=C (stereo unspecified)
[1]
  AC50: 20 µM (active)
[2]
  outcome: inactive
[3]
  AC50: 10.4 µM (active)
[4]
  AC50: 14.7 µM (active)
[5]
  AC50: 20 µM (active)
CD40, CD40 (gene 958) [6]
  AC50: 6.73 µM (active)
[16]
  AC50: 9.34 µM (active)
[7]
  AC50: 11.9 µM (active)
[8]
  AC50: 22.9 µM (active)
[9]
  AC50: 9.53 µM (active)
[10]
  AC50: 9.18 µM (active)
[11]
  AC50: 5.46 µM (active)
[12]
  AC50: 10 µM (active)
[13]
  AC50: 10.6 µM (active)
[14]
  outcome: inactive
CD40, CD40 (gene 958) [15]
  AC50: 8.77 µM (active)
CD69, CD69 (gene 969)
  AC50: 7.77 µM (active)

## CCc1cccc(C)c1N(C(=O)CS(=O)(=O)O)C(C)COC (stereo unspecified)
[1]
  outcome: inactive
[2]
  outcome: inactive
[3]
  outcome: inactive
[4]
  outcome: inactive
[5]
  outcome: inactive
CD40, CD40 (gene 958) [6]
  outcome: inactive
[7]
  outcome: inactive
[8]
  outcome: inactive
[9]
  outcome: inactive
[10]
  outcome: inactive
[11]
  outcome: inactive
[12]
  outcome: inactive
[13]
  outcome: inactive
[14]
  outcome: inactive
CD40, CD40 (gene 958) [15]
  outcome: inactive
CD69, CD69 (gene 969)
  outcome: inactive

## Nc1cccc(N)n1
[1]
  outcome: inactive
[2]
  outcome: inactive
[3]
  outcome: inactive
[4]
  outcome: inactive
[5]
  outcome: inactive
CD40, CD40 (gene 958) [6]
  outcome: inactive
[7]
  outcome: inactive
[8]
  outcome: inactive
[9]
  outcome: inactive
[10]
  outcome: inactive
[11]
  outcome: inactive
[12]
  outcome: inactive
[13]
  outcome: inactive
[14]
  outcome: inactive
CD40, CD40 (gene 958) [15]
  outcome: inactive
CD69, CD69 (gene 969)
  outcome: inactive

## C=CC(=O)NC(C)(C)C
[1]
  outcome: inactive
[2]
  outcome: inactive
[3]
  outcome: inactive
[4]
  outcome: inactive
[5]
  outcome: inactive
CD40, CD40 (gene 958) [6]
  outcome: inactive
[7]
  outcome: inactive
[8]
  outcome: inactive
[9]
  outcome: inactive
[10]
  outcome: inactive
[11]
  outcome: inactive
[12]
  outcome: inactive
[13]
  outcome: inactive
[14]
  outcome: inactive
[17]
  outcome: inactive
CD40, CD40 (gene 958) [15]
  outcome: inactive
CD69, CD69 (gene 969)
  outcome: inactive
